A short description of the assay: qHTS Assay for Lipid Storage Modulators (AID 1519). As to activity change, negative = inhibition: % is scaled to controls: 0 for no effect and ±100 for the full control effect. The following applies: Drosophila S3 cells, BODIPY lipid droplet/cell ratio, laser cytometry, cells loaded with oleic acid. The text has this:
NIH Molecular Libraries Probe Production Centers Network [MLPCN]
NIH Chemical Genomics Center [NCGC]
Assay Submitter (PI): Beller, Mathias; Max-Planck-Institut fur Biophysikalische Chemie
NCGC Assay Overview: Storing lipids as a reservoir for energy or the anabolism of elementary metabolites is a common feature of probably all cells and is conserved from bacteria to humans. The universal cellular lipid storage organelle is the so-called lipid storage droplet (LD). Although ubiquitous, LDs share a simple structure composed of a hydrophobic core that harbors the storage lipids, which is shielded by a droplet-specific phospholipid monolayer to which proteins are attached. The current model of LD biogenesis involves an incorporation of the lipid core into the membrane leaflets of the endoplasmic reticulum (ER) followed by a subsequent budding-like maturation of a LD, which ultimately pinches off. Once released, LD volume can increase by localized lipogenesis or fusion of existing droplets. Storage lipids are re-mobilized enzymatically by lipase activity. Lipase regulation in the adipocyte is heavily studied and involves multiple components including catecholamine signaling, the LD-associated proteins Perilipin and comparative gene identification-58 (CGI-58) and at least two lipases named hormone sensitive lipase (HSL) and adipocyte triglyceride lipase (ATGL). LD regulation outside of the adipocyte is poorly understood and only few components are known. However, there is an urgent need to learn more about ectopic fat depots as mislocalized storage of lipids, for example in the liver or muscle, is an eminent health problem associated with insulin resistance or the metabolic syndrome. We developed a laser-scanning cytometer assay to enable 1,536-well screening and combined the results of the small molecules screen with an RNAi database based on lipid storage.
NCGC Assay Protocol Summary:
We dispensed 4 uL of cells at 1.25 x 10^6 cells/mL into LoBase Aurora COC 1,536-well plates (black walled, clear bottom) with a bottle-valve solenoid-based dispenser (Aurora) to obtain 5,000 cells/well. Triacsin C (Sigma-Aldrich T-4540), an inhibitor of long-chain fatty acyl CoA synthetase that blocks synthesis of triglycerides, was used as a positive control for lipid under-storage. A total of 23 nL of compound solution of different concentrations were transferred to the assay plates using a Kalypsys pin tool equipped with a 1,536-pin array containing 10-nL slotted pins (FP1S10, 0.457-mm diameter, 50.8 mm long; V&P Scientific). One microliter of oleic acid (400 uM) was added, and the plate was lidded with stainless steel rubber gasket lined lids containing pinholes. […] Fluorescence was detected by excitation of the fluorophores with a 488-nm laser on an Acumen Explorer (TTP Lab Tech). The total intensity in channel 1 (500-530 nm) reflected lipid droplet accumulation. […] The ratio of the total intensity in PMT channel 1 over total intensity of channel 3 was also calculated. Percent activity was computed relative to an internal control (100% inhibited lipid droplet deposition due to the presence of 20 uM Triacsin C), which was added to 32 wells/plate.
A general note: qHTS replaces the single test concentration by a dilution series.

Setting [1] is: measured here: cell count channel max response.
[2] abbreviates: measured here: lipid channel max response.

Structures are written as SMILES. “And” between values parts separate entries of the source, which are not always exact repeats. Equal values may be shown once. Results filed as inconclusive are left out. The source made the active and inactive calls. Calls follow the shape of the full dose curve.

As for `COc1ccc2c(c1OC)C(=O)OC2[C@H]1c2c(cc3c(c2OC)OCO3)CCN1C` (stereo not given in full), the activity change, negative = inhibition (at 25.7 µM (top of the series)) was 0.244% (inactive). The max response under setting [1] is -11.8% and the max response under setting [2] was -9.72%.
Taken in the same sequence, the figures for `Nc1nc2c(c(=O)[nH]1)N(C=O)[C@H](CNc1ccc(C(=O)N[C@@H](CCC(=O)O)C(=O)O)cc1)CN2` were -2.58% (inactive), -9.43% and -11.6%.
Taken in the same sequence, the figures for `CN(C)CC[C@H](c1ccc(Cl)cc1)c1ccccn1` were -0.988% (inactive), 4.39% and 4.57%.
Taken in the same sequence, the figures for `COc1ccc([C@@H]2CNC(=O)C2)cc1OC1CCCC1` were -2.44% (inactive), -4.18% and -7.27%.
As for `c1coc(CNc2ncnc3nc[nH]c23)c1`, the activity change, negative = inhibition was 1.26% (inactive) (at 25.7 µM (top of the series)) and 6.17% (inactive) (at 57.5 µM (top of the series)). The max response is -19.4% and 15.6% under setting [1]; -19.1% and 25.8% under setting [2].
As for `COc1cc2c(cc1O)CCC1C2CC[C@@]2(C)C1CC[C@@H]2O` (stereo not given in full), under “at 57.5 µM (top of the series)”, the activity change, negative = inhibition was -1.86% (inactive). Also, the max response under setting [1] is 18.4% and the max response under setting [2] worked out at 18.6%.
`Cc1cc(O)c2c(c1)C(=O)c1cccc(O)c1C2=O`: the activity change, negative = inhibition (at 57.5 µM (top of the series)) was 5.96% (inactive) and -4.1% (inactive). Besides, the max response is 3.86% and 2.84% under setting [1]; 13.4% and 1.16% under setting [2].
Consider `CN(N=O)C(=O)N[C@H]1C(O)OC(CO)[C@@H](O)[C@H]1O` (stereo not given in full), for which the activity change, negative = inhibition (at 57.5 µM (top of the series)) was -2.09% (inactive). Moreover, the max response is 10.4% under setting [1] and 8.35% under setting [2].
The matching figures for `C[C@@]12C(=O)OC(=O)[C@@]1(C)C1CCC2O1`: -13.3% (inactive), -9.65% and -21.9%.
Taken in the same sequence, the figures for `Oc1cc2c(cc1O)C1c3ccc(O)c(O)c3OCC1(O)C2` (stereo not given) were 6.13% (inactive), -4.57% and 5.65%.
On to `Cc1ccc(O)c(C(CCN(C(C)C)C(C)C)c2ccccc2)c1` (stereo not given), for which the activity change, negative = inhibition (at 57.5 µM (top of the series)) is 7.57% (inactive). Further, the max response turned out to be 3.1% under setting [1] and 8.45% under setting [2].
The matching figures for `O=c1c(O)c(-c2ccc(O)c(O)c2)oc2cc(O)ccc12`: 4.11% (inactive), -27.3% and -24.1%.
The matching figures for `CC(Cc1ccc(O)c(O)c1)(NN)C(=O)O` (stereo not given): 4.17% (inactive), 0.886% and 8.76%.

(Values after PubChem BioAssay (NCATS).)
